Data on 58 variants can be found in the emibetuzumab library of Makowski et al. (2022).

To fix the notation:
B1: VH:VL chains; a variant is named by its letters at X, in order (parent)
chain 1: QVQLVQSGAEVKKPGASVKVSCKASGYTFTDYXMHWVRQAPGQGLEWMGXVNPNXXXTTYNQKFEGRVTMTTDTSTSTAYMELRSLRSDDTAVYYCARXNXLDXWGQGTTVTVSS
chain 2: DIQMTQSPSSLSASVGDRVTITCSVSSSVSSIYLHWYQQKPGKAPKLLIYSTSNLASGVPSRFSGSGSGTDFTLTISSLQPEDFATYYCQVYSGYPLTFGGGTKVEIK

The list shows a part of the results. The true hit rate is not given.

The variants in the test derive from B1. The experiment in a line: yeast display scFab, FACS + sequencing. The conditions noted are these: with MET. The method in brief:
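Antigen binding was called positive for sequences present in both antigen-positive samples and negative for those present only in the input. These calls came from deep sequencing, in two replicates, of round-3 sorted and input populations from a heavy-chain CDR mutant scFab yeast surface library. The library was first enriched twice magnetically on HGFR-Fc-coated Protein A beads and then by FACS, gating the top 50% antigen-positive cells after 3 h labelling at room temperature with 1 nM HGFR-Fc plus anti-Myc in PBSB with 1% milk.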
As to FTEEGDGA, the antigen binding call is on record as “no binding”.

DAGEAFSF: the antigen binding call is reported as “no binding”. With AGGGNDGV, the antigen binding call is reported as “no binding”. Take FRGRSSAF: the antigen binding call is listed as “binds”. In the case of FRGRGSAF, the antigen binding call is reported as “binds”.

For YEERSDAF, the antigen binding call is on record as “no binding”.

Turning to SAEGDAAD, the antigen binding call is given as “no binding”.

With SGEGGAGA, the antigen binding call is recorded as “no binding”. To SRGRGFAA belongs “no binding”; to DAARGAAA, “no binding”; to ARAASAGA, “no binding”. To SRARGAAA belongs “binds”; to SRARGAGA, “binds”. With SEEGTDWD the entry was “no binding”; with VATGDDVD, “no binding”. For the variant FKTKNYAD, the antigen binding call is “no binding”. To DKEGGDVV belongs “no binding”; to FTGTGSGA, “no binding”; to FRGESAGA, “binds”. With FRGRDYGA the entry was “no binding”.

With FRGESAAA, the antigen binding call is recorded as “binds”.

Take FRGESSGA: the antigen binding call is reported as “binds”. With YAAGSDVY the entry was “no binding”; with DGGKNDGD, “no binding”; with DGTGGAGA, “no binding”. For DTGGDAGV, the antigen binding call is on record as “no binding”.

DATGGDVV: the antigen binding call is recorded as “no binding”. On to FTEEGDGV, for which the antigen binding call is “no binding”.

For YRAGSSGV, the antigen binding call is reported as “binds”.

Take YRAKSSGV: the antigen binding call is on record as “binds”.

Take YAEESSGV: the antigen binding call is “no binding”. With YRAESSGV the entry was “binds”; with VAGAGDVV, “no binding”. With FARKSFGS the entry was “no binding”.

In the case of YAKRGSWA, the antigen binding call was “no binding”. Consider YRRRGSSA, for which the antigen binding call was “binds”. To YRKRGSSA belongs “binds”; to YRRRGSVA, “binds”; to DEGGTSLD, “no binding”. To YKAEDVGD belongs “no binding”; to YKARGAAD, “binds”; to YKAKGAGD, “binds”. In the case of YKAKGAAD, the antigen binding call is listed as “binds”.

Turning to YKAGDAGD, the antigen binding call is listed as “binds”. With VTAGDAGD the entry was “no binding”; with YKGKGDAD, “no binding”.

Take VEAGDAGD: the antigen binding call is reported as “no binding”.

For FAEGDDVV, the antigen binding call is “no binding”. With AEERDSVV the entry was “no binding”; with FRKAAVAV, “no binding”. To FTTGGSAV chain 1 M48I belongs “no binding”; to AEAGDAVV, “no binding”; to ARARGSWV, “binds”. To FRKRGSAV belongs “binds”; to ARAGGSVV, “binds”. As to FRGRGSLV, the antigen binding call is on record as “binds”. Regarding ARAAGDWV, the antigen binding call was “no binding”. To ARAKTSWV belongs “no binding”.
